# Only some compounds are listed: those with a hit (about 11% of all), similar ones and a draw of the others.
# ALDH1A1 block: qHTS Assay for Inhibitors of Aldehyde Dehydrogenase 1 (ALDH1A1); 7.3% of 220,000 active; Potency, µM (top dose mostly 75.3 µM), inactives show at the highest dose activity, negative = inhibition, usual class: inhibitors; Aldehyde dehydrogenase 1A1 (Homo sapiens), P00352; Purified ALDH1A1, NADH fluorescence, propionaldehyde substrate;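 also: potency is read from the fitted curve at half-maximal effect; plate controls were no enzyme wells and a reference inhibitor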
# PNC assembly inh: High Content Assay for Compounds that inhibit the Assembly of the Perinucleolar Compartment. AID 2417, 2010. activity change (PNC), negative = inhibition, % at 10 µM. PC3M PTB-GFP, PNC prevalence imaging, 16 h; stronger effect = lower value. 3.1% of 140,000 active;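 active = readout at or below -70, meaning at least 70% loss of cells showing the perinucleolar compartment, a nuclear body marking cancer cells; inconclusive = readout between -30 and a set limit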;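 also: plate controls were DMSO wells for no effect and camptothecin positive control wells for full effect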
#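 PC3M cells stably expressing PTB-GFP, 750–1000 cells/well, treated 16 h at 37 °C with compound (23 nl of library stock), in duplicate. After paraformaldehyde fixation and Hoechst stain, imaged at 20x; PNC prevalence scored by image analysis.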
# NPSR antagonist: qHTS Assay for Antagonists of the Neuropeptide S Receptor: cAMP Signal Transduction. AID 1461, 2008. CHO-NPSR cells, cAMP TR-FRET, antagonist mode. 1% of 220,000 active. Potency, µM (titrated, usually from 38.3 µM), for the others: at the top dose activity change, negative = inhibition, most hits filed as inhibitors; active = well fitted curve in the direction sought with a large enough effect; inconclusive = small, poorly fitted or top-dose-only effect, or another doubt; inactive = no such curve, though single readings can be large; an effect the other way counts as inactive or inconclusive; also: potency is read from the fitted curve at half-maximal effect; nearly all actives have a fitted effect of over 50% in size
# Target sequence (Q6W5P4 whole entry, looked up): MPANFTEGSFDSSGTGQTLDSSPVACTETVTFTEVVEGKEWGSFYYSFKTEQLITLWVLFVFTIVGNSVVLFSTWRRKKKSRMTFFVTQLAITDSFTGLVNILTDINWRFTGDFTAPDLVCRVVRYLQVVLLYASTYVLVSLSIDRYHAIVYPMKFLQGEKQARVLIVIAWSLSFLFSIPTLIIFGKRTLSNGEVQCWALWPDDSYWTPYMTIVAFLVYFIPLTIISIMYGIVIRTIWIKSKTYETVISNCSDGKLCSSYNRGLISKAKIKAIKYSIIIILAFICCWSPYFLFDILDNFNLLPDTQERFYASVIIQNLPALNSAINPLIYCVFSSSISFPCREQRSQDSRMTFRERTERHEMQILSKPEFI
# HPGD inh: qHTS Assay for Inhibitors of HPGD (15-Hydroxyprostaglandin Dehydrogenase); Potency, µM, without a hit: top-dose activity change, negative = inhibition, usual class: inhibitors; 4.3% of 150,000 active; AID 894, 2007; purified HPGD, NADH fluorescence kinetic, PGE2 substrate; 15-hydroxyprostaglandin dehydrogenase [NAD(+)] (Homo sapiens), P15428; also: potency is read from the fitted curve at half-maximal effect
# Target sequence (P15428 whole entry, looked up): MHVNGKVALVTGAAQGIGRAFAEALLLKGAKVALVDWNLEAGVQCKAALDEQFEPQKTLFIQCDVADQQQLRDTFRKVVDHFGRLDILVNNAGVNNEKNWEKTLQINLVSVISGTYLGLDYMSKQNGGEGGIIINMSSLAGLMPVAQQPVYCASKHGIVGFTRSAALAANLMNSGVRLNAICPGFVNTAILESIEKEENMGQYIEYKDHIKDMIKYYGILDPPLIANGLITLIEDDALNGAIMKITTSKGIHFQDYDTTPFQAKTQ
#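 NADH formation kinetics: reaction with 30 uM PGE2 and 1 mM NAD+ (final), 20 nM enzyme, Tris-HCl pH 8 with Tween 20, after 15 min compound preincubation at room temperature. Fluorescence change, last versus first of five reads.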
# IMPase Li cell: qHTS Assay for Identifying the Cell-Membrane Permeable IMPase Inhibitors: Potentiation with Lithium; 0.35% of 210,000 active; Potency, µM (titrated, usually from 59.4 µM), for inactives: at the highest dose activity, negative = IMPase inhibition, usual class: inhibitors; CHO-M1 cells, IP1 TR-FRET (IP-One), carbachol + lithium; active = well fitted curve in the direction sought with a large enough effect; inconclusive = small, poorly fitted or top-dose-only effect, or another doubt; inactive = no such curve, though single readings can be large; an effect the other way counts as inactive or inconclusive;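 also: IP1 builds up when IMPase is blocked and the TR-FRET signal falls; potency is read from the fitted curve at half-maximal effect; plate controls were basal vehicle for no effect and high inhibitor control for full effect; nearly all actives have a fitted effect of over 50% in size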
#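 Lithium-sensitised IP1 accumulation assay; M1-expressing CHO cells treated 30 min at 37C with compound. Competitive antibody detection by time-resolved FRET followed a 10 min room-temperature lysis step.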
# IMPase cell inh: qHTS Assay for Identifying the Cell-Membrane Permeable IMPase Inhibitors; CHO-M1 cells, IP1 accumulation, HTRF TR-FRET ratio; inhibition (IP1 accumulation), % at 46.1 µM; 120,000 tested, under 10 active; AID 901, 2007; active = well fitted curve in the direction sought with a large enough effect in the signal ratio, not every such curve was filed as active; inconclusive = small, poorly fitted or top-dose-only effect, or a change in a side signal; inactive = no such curve, though single readings can be large or run the other way; the % refers to the signal ratio;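 also: cells stimulated with carbachol in lithium chloride buffer; plate controls were DMSO basal wells for no effect and reference inhibitor wells for full effect; higher means more IMPase inhibition seen as more IP1 and lower FRET ratio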
#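 Seeded CHO-M1 cells were dosed with compound at up to 46 uM, stimulated with carbachol for 30 min, then lysed in IP-One detection reagents. Higher IP1 lowers the TR-FRET signal.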
# The depositor's hits bear a star; ? = inconclusive; . = no result given; [ ] = another dose, or the depositor's remark. Unless noted, calls follow the shape of the dose curve; as a rule, active = well fitted inhibition curve with a large enough effect (not every such curve was filed as active); inconclusive = small, poorly fitted or top-dose-only effect, or another doubt; inactive = no such curve, though single readings can be large or run the other way. Unless noted, % is scaled to controls: 0 for no effect and ±100 for the full control effect.
SMILES,ALDH1A1 block,PNC assembly inh,NPSR antagonist,HPGD inh,IMPase Li cell,IMPase cell inh
COc1ncc2ncc(=O)n(Cc3ccc(F)cc3)c2n1,13%,.,.,-30%,4%,.
CN(C)c1ccc(/C=C(/C#N)C(=O)NCc2ccccc2)o1,?,-83*,-13%,-11%,10%,.
CCC(Sc1nc(-c2ccccc2)cc(=O)[nH]1)C(=O)O (stereo not drawn),-1%,28,4%[46.1 µM],-9%,-5%[38.3 µM],-3
O=C(OCc1nnc(-c2ccccc2)o1)C1CC(=O)N(Cc2ccco2)C1 (stereo not drawn),15µM*,.,15%,.,-8%,.
COCCCNC(=O)/C(C#N)=C/c1cccc(NC(=O)c2ccccc2Cl)c1,14µM*,11,5%,-27%,7%,1
CCn1cc(C(=O)NC(C)C23CC4CC(CC(C4)C2)C3)cn1 (stereo not drawn),1%,-30,3%,-7%,4%,.
O=C(CSc1nnc(-c2cccs2)n1-c1ccccc1)N1CCCc2ccccc21,-5%,1,?,-9%,45%[38.3 µM],8
CCc1ccc2[nH]c(=O)c(CN(Cc3ccc(F)cc3)C(c3nnnn3CCN3CCOCC3)C(C)C)cc2c1 (stereo not drawn),?,-81*,-10%[46.1 µM],-23%,38%[38.3 µM],-8
CCOCC(=O)Nc1cccc(NC(C)=O)c1,5%,?,0%[46.1 µM],-8%,2%[38.3 µM],-1
CC(=O)N1[C@H](Cc2ccccc2)C=C[C@]1(C)C(=O)NCCN1CCOCC1,3%,.,.,-10%,-11%,.
O=C(O)CC(C(=O)O)N1C(=O)/C(=C/C=C/c2ccco2)SC1=S (stereo not drawn),.,.,-10%,.,.,.
COC(=O)c1ccc(CNC(=O)COC(=O)CC23CC4CC(CC(Br)(C4)C2)C3)cc1,13µM*,?,20%,-26%,-6%,.
Cc1cc(C)nc(SCc2ccc(C(=O)N/N=C3\CCCC(=O)C3)cc2)n1,8.9µM*,.,4%,.,12%,.
CC1S/C(=N/N=C/c2ccco2)N(Cc2ccccc2)C1=O (stereo not drawn),10µM*,.,10%,.,.,.
O=C(Nc1ccc(S(=O)(=O)Nc2ncccn2)cc1)c1cnc(Cl)c(Cl)c1,0%,.,1%,.,1%,.
Clc1ccc(OCCCN2CCCCC2)c(Br)c1,-7%,15,6%,0%,16%,.
CCN1CCN(c2nc(C)nc3c2sc(=S)n3C)CC1,?,-10,3%,10µM*,14%,?
CC1CCC(O)([C@](C)(C(=O)O)c2ccccc2)CC1 (stereo partly drawn),1%[13.5 µM],.,.,0%,2%,.
CC(C)Cc1nnc(NS(=O)(=O)Cc2ccccc2)s1,13µM*,?,-1%[46.1 µM],20µM*,30%[38.3 µM],5
Cc1ccc(S(=O)(=O)N(C)C)cc1NC(=O)CSc1nc2ccccc2[nH]1,12%,2,4%,1%,-3%,.
Cc1ccc(S(=O)(=O)N2CCCC2C(=O)NC2=NCCS2)cc1 (stereo not drawn),4%,36,8%[46.1 µM],-3%,5%[38.3 µM],-6
COC(=O)C1=CN(Cc2cccs2)C=C(C(=O)OC)C1c1cccc(Cl)c1,?,.,?,.,15%,.
O=C(NNC(=O)c1sc2cccc(Cl)c2c1Cl)NC1CCCCC1,3.5µM*,17,0%[46.1 µM],-9%,-19%[38.3 µM],2
Cn1cccc1C(=O)N1CCC2(CC1)CN(C(=O)Nc1cccc(C#N)c1)C2,28µM*,.,.,-16%,?,.
Cc1ccc(CC2CC(=O)N(c3ccc(C)cc3)C2=O)cc1 (stereo not drawn),-11%,.,-8%,.,14%,.
SMILES,ALDH1A1 block,PNC assembly inh,NPSR antagonist,HPGD inh,IMPase Li cell,IMPase cell inh
CCc1n[nH]c(=S)n1/N=C/c1c(C)nn(-c2ccccc2)c1Cl,2%,.,-25%,.,-2%,.
CCCCCCCCC(=O)NC(NC(=S)N1CCOCC1)C(Cl)(Cl)Cl (stereo not drawn),?,-100*,-17%[46.1 µM],-21%,6%,7
O=C(COc1ccccc1[N+](=O)[O-])N/N=C/c1cccs1,0%,-96*,3%,-8%,-6%,.
O=C(CCCCCN1C(=O)c2ccccc2C1=O)Nc1ccc(S(=O)(=O)N2CCCCC2)cc1,-12%,43,-28%[46.1 µM],-8%,13%[38.3 µM],-6
COc1ccc(C(C)=O)cc1COc1ccc(Cl)cc1Cl,6%,.,17%,.,.,.
Cc1cc(C)nc(NS(=O)(=O)c2ccc(NC(=O)C3(c4ccccc4)CCCC3)cc2)n1,21%,-115*,-10%[46.1 µM],.,.,7
CCN1CCC(NC(=O)Nc2ccccc2C(=O)OC)CC1,-8%,.,10%,.,5%,.
C=C(C#N)C(=O)OCC,8.9µM*,.,.,-6%,26%,.
O=C(c1cc2ccccn2n1)N1CCCC1,-15%,-24,-12%[46.1 µM],-14%,-3%[38.3 µM],-4
CCc1c(C(=O)O)[nH]c2ccc(Br)cc12,-4%,-8,?,6%,10µM*,?
CCc1ccc(-c2cc(C(=O)N/N=C/c3c[nH]c4ccccc34)[nH]n2)cc1,-19%,.,-54%,.,9%,.
COc1ccc(C2C(=O)c3ccccc3C2=Nc2ccc(Br)cc2)cc1 (stereo not drawn),28µM*,67,-7%[46.1 µM],7.1µM*,-17%[38.3 µM],7
COc1ccc(CCN=C(N)NS(=O)(=O)c2ccccc2)cc1,?,7,3%,-14%,4%,.
CCOC(=O)c1c(C)[nH]c(C(=O)COC(=O)CSC)c1C,-2%,-85*,-15%[46.1 µM],-6%,11%[38.3 µM],2
O=C(NCc1cccs1)c1ccccc1,7%,29,2%[46.1 µM],25µM*,-2%[38.3 µM],3
CN(C)S(=O)(=O)c1ccc(NC(=S)NC(=O)c2ccc(Br)o2)cc1,13µM*,.,6%,.,11%,.
CCN1C(=O)C2(/C(=C(\O)c3ccc4c(c3)OCCO4)C(=O)C(=O)N2CCCOC)c2ccccc21 (stereo not drawn),3%,-9,-2%[46.1 µM],.,.,-8
Cc1cc2cc(CNC(=O)CCC(=O)O)ccc2[nH]1,28µM*,?,-5%[46.1 µM],-9%,-10%[38.3 µM],17
COc1ccc(/C=N/N2CCN(C)CC2)cc1O,-2%,41,-10%[46.1 µM],-18%,25%[38.3 µM],6
Cc1nn(-c2ccccc2)c(Cl)c1/C=C1/C(=N)N2N=C(C(C)C)SC2=NC1=O,?,?,-27%,22µM*,-5%,.
Cc1ccc2[nH]c(=O)cc(C(=O)OCC(=O)c3ccc(F)cc3)c2c1,1%,.,10%,.,-6%,.
COc1ccc(NS(=O)(=O)c2ccc(NC(=S)NC(=O)c3cccc(F)c3)cc2)nn1,?,36,-16%,-21%,-5%,.
COc1ccc(O[C@H]2C=C[C@@H](c3ccccc3)O[C@@H]2COC(=O)CC/C(C)=N/O[C@@H](C)CN2CCCCc3nc(C)c(C)cc32)cc1,-12%,-83*,16µM*,-17%,33%,.
COC(=O)c1cccc(NC(=O)CSc2nnnn2C)c1,14µM*,26,1%[46.1 µM],-9%,-8%[38.3 µM],9
